According to PubChem BioAssay (NCATS):
Records with an inconclusive call do not appear. The source made the active and inactive calls. Unless noted, calls follow the shape of the dose curve; as a rule, active = well fitted curve in the direction sought with a large enough effect; inconclusive = small, poorly fitted or top-dose-only effect, or another doubt; inactive = no such curve, though single readings can be large; an effect the other way counts as inactive or inconclusive.

Experiments:
[1] = target: Cytochrome P450 3A4 (Homo sapiens) (UniProt P08684); assay: qHTS Assay for Inhibitors and Substrates of Cytochrome P450 3A4 (AID 884); also: nearly all actives have a fitted effect of over 50% in size; also: potency is read from the fitted curve at half-maximal effect; as to activity change, negative = inhibition: % is scaled to controls: 0 for no effect and ±100 for the full control effect
Cytochrome P450 3A4 (Homo sapiens), sequence (P08684 whole entry, looked up): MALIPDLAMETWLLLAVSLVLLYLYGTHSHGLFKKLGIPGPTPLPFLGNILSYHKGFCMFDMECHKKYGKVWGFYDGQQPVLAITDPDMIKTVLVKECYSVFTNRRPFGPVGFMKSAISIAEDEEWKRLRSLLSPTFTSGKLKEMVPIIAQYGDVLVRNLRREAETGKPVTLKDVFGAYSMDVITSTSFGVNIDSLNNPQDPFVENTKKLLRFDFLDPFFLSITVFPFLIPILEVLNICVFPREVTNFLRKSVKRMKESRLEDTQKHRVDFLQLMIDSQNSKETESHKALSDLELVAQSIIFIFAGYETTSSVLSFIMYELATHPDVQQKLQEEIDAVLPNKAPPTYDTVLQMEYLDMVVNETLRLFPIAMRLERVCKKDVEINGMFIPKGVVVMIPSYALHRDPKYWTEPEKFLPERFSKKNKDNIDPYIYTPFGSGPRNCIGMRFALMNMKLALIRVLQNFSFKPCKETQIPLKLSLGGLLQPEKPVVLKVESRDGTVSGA
How it was run: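 Luminescent readout of luciferin produced by CYP3A4 (20 nM) dealkylation of Luciferin-PPXE, 25 uM (its KM). NADPH-driven reaction ran 60 min at RT after 10 min compound preincubation; data scaled to 57 uM ketoconazole as 100% inhibition.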

[2] = target: Cytochrome P450 3A4 (Homo sapiens) (UniProt P08684); assay: qHTS Assay for Activators of Cytochrome P450 3A4 (AID 885); also: nearly all actives have a fitted effect of over 65% in size
How it was run: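 CYP3A4 activity: Luciferin-PPXE O-dealkylation, 25uM substrate, 200mM KPO4, RT throughout. Read-out is luciferase luminescence; higher values reflect activation.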

[3] = Confirmation and Secondary Assay for Modulators of Hemoglobin Beta Chain Splicing at IVS2 654 locus (AID 910);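 also: HeLa cells stably carrying EGFP split by mutant beta-globin IVS2-654 intron; % of control where 0% means no effect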
How it was run: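 HeLa cells stably expressing EGFP interrupted by β-globin IVS2-654 intron, seeded overnight in Opti-MEM/2% FCS, then treated 2 days at 37 °C. Restored splicing read as total peak GFP intensity per well by laser scanning cytometry (488 nm excitation, 500–520 nm emission); 500 nM antisense PNA as control.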

[4] = Confirmation and Secondary Assay for Modulators of Hemoglobin Beta Chain Splicing at IVS2 705 locus (AID 930);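 also: HeLa cells stably expressing the EGFP-705 splicing reporter; GFP fluorescence per well restored by corrected splicing of the IVS2-705 intron in EGFP; % of control where 0% means no effect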
How it was run: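 HeLa EGFP-705 reporter; 500 cells/well, o/n 37C 5% CO2; cpd 2 d; 488 ex/500-520 em laser scan; total peak GFP intensity/well. Ref: 500 nM […] antisense PNA.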

[5] = qHTS Assay for Lipid Storage Modulators (AID 1519; calls by dose curve; as to activity change, negative = inhibition: % is scaled to controls: 0 for no effect and ±100 for the full control effect); settings: Drosophila S3 cells, BODIPY lipid droplet/cell ratio, laser cytometry, cells loaded with oleic acid; for activity change, negative = inhibition: at 57.5 µM (top of the series)
How it was run: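 Cells seeded at 5,000 per well were treated with compounds over a concentration series and loaded with oleic acid (400 uM, as added). Lipid droplet fluorescence (488 nm excitation, 500-530 nm channel) was read by laser-scanning cytometry and normalized to 20 uM Triacsin C.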

[6] = target: DNA dC->dU-editing enzyme APOBEC-3G (Homo sapiens) (UniProt Q9HC16); assay: qHTS for inhibitors of Vif-A3G interactions: Validation (AID 588379); also: 0% is about no effect
DNA dC->dU-editing enzyme APOBEC-3G (Homo sapiens), sequence (Q9HC16 whole entry, looked up): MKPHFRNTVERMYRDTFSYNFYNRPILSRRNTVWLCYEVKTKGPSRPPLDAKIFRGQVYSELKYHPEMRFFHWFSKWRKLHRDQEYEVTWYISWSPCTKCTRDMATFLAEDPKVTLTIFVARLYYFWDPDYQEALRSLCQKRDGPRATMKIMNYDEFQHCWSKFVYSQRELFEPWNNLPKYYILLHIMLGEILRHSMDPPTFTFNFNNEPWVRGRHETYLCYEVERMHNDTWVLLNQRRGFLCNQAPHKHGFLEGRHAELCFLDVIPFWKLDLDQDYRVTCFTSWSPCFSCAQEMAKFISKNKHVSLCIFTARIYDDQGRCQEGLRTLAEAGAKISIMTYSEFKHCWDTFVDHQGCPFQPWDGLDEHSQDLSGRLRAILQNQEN
How it was run: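 Yellow fluorescence (Ex 488, Em 500-530) of Vif-coexpressing HeLa A3G-eYFP cells, scanned by Acumen cytometer, reports blocked A3G degradation. Cells plated at 700/well overnight at 37 deg C before compound addition, then a further overnight compound incubation at 37 deg C.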

[7] = target: Ubiquitin carboxyl-terminal hydrolase 1 (Homo sapiens) (UniProt O94782); assay: Inhibitors of USP1/UAF1: Pilot qHTS (AID 504865); also: nearly all actives have a fitted effect of over 35% in size; also: potency is read from the fitted curve at half-maximal effect;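 as to activity change, negative = inhibition: rhodamine fluorescence freed from ubiquitin-rhodamine substrate followed over time; top concentration of the series differs between compounds; % is scaled to controls: 0 for no effect and ±100 for the full control effect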
Ubiquitin carboxyl-terminal hydrolase 1 (Homo sapiens), sequence (O94782 whole entry, looked up): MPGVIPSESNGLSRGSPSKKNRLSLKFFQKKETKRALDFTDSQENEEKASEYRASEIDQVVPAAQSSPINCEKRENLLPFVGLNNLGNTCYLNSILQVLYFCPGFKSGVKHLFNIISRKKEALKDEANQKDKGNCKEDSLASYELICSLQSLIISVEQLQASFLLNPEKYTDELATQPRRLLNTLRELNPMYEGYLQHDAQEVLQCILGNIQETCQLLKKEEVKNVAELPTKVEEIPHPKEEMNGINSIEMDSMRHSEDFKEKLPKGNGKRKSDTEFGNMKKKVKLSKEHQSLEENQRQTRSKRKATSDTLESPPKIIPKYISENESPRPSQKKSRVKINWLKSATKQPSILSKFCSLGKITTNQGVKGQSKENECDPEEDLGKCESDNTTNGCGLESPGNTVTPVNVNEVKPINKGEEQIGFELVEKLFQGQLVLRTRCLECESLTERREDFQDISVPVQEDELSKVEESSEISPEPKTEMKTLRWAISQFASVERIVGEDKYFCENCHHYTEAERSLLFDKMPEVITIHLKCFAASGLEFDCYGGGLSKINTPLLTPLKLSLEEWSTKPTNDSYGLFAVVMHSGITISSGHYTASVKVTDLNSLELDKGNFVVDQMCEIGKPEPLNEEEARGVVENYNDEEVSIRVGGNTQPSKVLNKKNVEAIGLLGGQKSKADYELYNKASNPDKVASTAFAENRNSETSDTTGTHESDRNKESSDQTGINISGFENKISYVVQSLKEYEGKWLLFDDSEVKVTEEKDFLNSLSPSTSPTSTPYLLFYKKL
How it was run: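 Enzyme-free wells gave the negative control, while test wells held 1nM USP1/UAF1 preincubated with compound for 15 min at room temperature. Ub-Rho at 150nM final started the reaction, and fluorescence at 480/540 nm was recorded kinetically.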

[8] = measured here: cell count channel max response
[9] = measured here: lipid channel max response

| SMILES | Potency [1] | Potency [2] | Potency [3] | Potency [4] | activity change, negative = inhibition [5] | max response [5, 8] [%] | max response [5, 9] [%] | outcome [6] | Potency [7] |
| --- | --- | --- | --- | --- | --- | --- | --- | --- | --- |
| COC(=O)CC1C(C)(C)C(O)C2CC3=C4CC(O)OC(c5ccoc5)[C@]4(C)CCC3[C@@]1(C)C2=O (stereo not given in full) | 3.16 µM (active) | inactive | inactive | inactive | -6.39% (inactive) | 8.85 | 5.28 |  |  |
| C=C1CCC2C(C)(CO)C(O)CCC2(C)C1C/C=C1\C(=O)OCC1O (stereo not given) |  |  |  |  | -0.167% (inactive) | 24.9 | 25.5 | inactive |  |
| C=C[C@](C)(O)CCC1C(=C)CC(O)C2C(C)(C)CCCC12C (stereo not given in full) | 1.58 µM (active) | inactive | inactive |  | 10.1% (inactive) | 7.01 | 14.1 |  |  |
| COc1c2ccoc2nc2c(OC)c(OCC(O)C(C)(C)O)ccc12 (stereo not given) |  | inactive | inactive |  | 9.6% (inactive) | 16.9 | 29.2 | inactive |  |
| O=C(/C=C/c1ccc(O)c(O)c1)O[C@@H]1C[C@@](O)(C(=O)O)C[C@H](O)[C@@H]1O | inactive |  |  |  | -7.73% (inactive) | 3.01 | -5.95 | inactive |  |
| O=C(O)CCC(=O)C(=O)O (tested in a mixture with another compound) |  |  | inactive | inactive | 3.77% (inactive) | 11.4 | 18.6 |  | inactive |
| CCOC(=O)C(CCc1ccccc1)NC(C)C(=O)N1C(C(=O)O)CC2CCCC21 (stereo not given) |  |  | inactive | inactive | 8.81% (inactive) | 13.5 | 25.8 |  | inactive |
| O=C(O)CCCC[C@@H]1SC[C@H]2NC(=O)N[C@@H]12 | inactive |  |  |  | 6.17% (inactive) | 12.9 | 23.3 | inactive |  |
| COC1=CC(=O)C(C(=O)c2ccccc2)=CC1=O |  |  | inactive | inactive | 9.22% (inactive) | 13.1 | 25.8 |  | 25.1 µM (active) |
| COc1ccc(-c2oc3ccccc3c(=O)c2O)cc1OC | 20 µM (active) | inactive | inactive | inactive | 7.98% (inactive) | 6.61 | 24.2 |  |  |
| CC(=O)OC1CC2C(C)(C)C(O)CC[C@@]2(C)C2CC[C@@]3(C)C(c4ccoc4)OC(=O)C4OC43[C@]12C (stereo not given in full) | 2.51 µM (active) | inactive | inactive | inactive | -20.5% (inactive) | -7.63 | -27.3 |  |  |
| CC1(C)CCC[C@]2(C)C3CC(=O)O[C@@]3(C)CC[C@H]12 (stereo not given in full) |  | inactive |  |  | 5.49% (inactive) | 5.53 | 11.1 | inactive |  |
| N=c1ccn2c(n1)O[C@@H]1[C@H](O)[C@H](CO)O[C@@H]12 | inactive |  |  |  | -7.95% (inactive) | 4.02 | -4.27 | inactive |  |
